Assay outcomes deposited in PubChem BioAssay by National Center for Advancing Translational Sciences (NCATS).
Luciferase inh: Photinus pyralis luciferase inhibition. P08659. purified P. pyralis luciferase, luminescence, biochemical. Potency, µM (top dose mostly 115 µM), usual class: inhibitors. actives 2.5% (n = 76,000); also: nearly all actives have a fitted effect of over 65% in size
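Inhibitors were tested against purified firefly luciferase in a biochemical, low-substrate format (both substrates at 10uM) and luminescence measured with a CCD imager.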
3T3 cytotox: kills NIH 3T3 cells; NIH 3T3 viability, CellTiter-Glo ATP luminescence, 48-72 h; Potency, µM (doses to about 96.7 µM), for the others: top-dose activity change, negative = cytotoxicity, most hits filed as inhibitors; actives 4.3% (n = 94,000); AID 1345082; also: nearly all actives have a fitted effect of over 55% in size
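NIH 3T3 cells at 400 cells/well received 23 nL of compound by pintool and were incubated 48 or 72 h at 37 °C. Viability was read as ATP-coupled CellTiter-Glo luminescence.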
hNpr1 antagonist: blocks ANP-stimulated signaling of human Npr1 receptor | Potency, µM (titrated, usually from 46.3 µM), for inactives: at the top dose activity change, negative = inhibition, actives largely listed as inhibitors | P16066 | HEK293 hNpr1 GloSensor cGMP, ANP-stimulated luminescence | actives 1.6% (n = 76,000) | AID 1347048; calls by dose curve; also: nearly all actives have a fitted effect of over 60% in size
Target sequence (P16066 whole entry, looked up): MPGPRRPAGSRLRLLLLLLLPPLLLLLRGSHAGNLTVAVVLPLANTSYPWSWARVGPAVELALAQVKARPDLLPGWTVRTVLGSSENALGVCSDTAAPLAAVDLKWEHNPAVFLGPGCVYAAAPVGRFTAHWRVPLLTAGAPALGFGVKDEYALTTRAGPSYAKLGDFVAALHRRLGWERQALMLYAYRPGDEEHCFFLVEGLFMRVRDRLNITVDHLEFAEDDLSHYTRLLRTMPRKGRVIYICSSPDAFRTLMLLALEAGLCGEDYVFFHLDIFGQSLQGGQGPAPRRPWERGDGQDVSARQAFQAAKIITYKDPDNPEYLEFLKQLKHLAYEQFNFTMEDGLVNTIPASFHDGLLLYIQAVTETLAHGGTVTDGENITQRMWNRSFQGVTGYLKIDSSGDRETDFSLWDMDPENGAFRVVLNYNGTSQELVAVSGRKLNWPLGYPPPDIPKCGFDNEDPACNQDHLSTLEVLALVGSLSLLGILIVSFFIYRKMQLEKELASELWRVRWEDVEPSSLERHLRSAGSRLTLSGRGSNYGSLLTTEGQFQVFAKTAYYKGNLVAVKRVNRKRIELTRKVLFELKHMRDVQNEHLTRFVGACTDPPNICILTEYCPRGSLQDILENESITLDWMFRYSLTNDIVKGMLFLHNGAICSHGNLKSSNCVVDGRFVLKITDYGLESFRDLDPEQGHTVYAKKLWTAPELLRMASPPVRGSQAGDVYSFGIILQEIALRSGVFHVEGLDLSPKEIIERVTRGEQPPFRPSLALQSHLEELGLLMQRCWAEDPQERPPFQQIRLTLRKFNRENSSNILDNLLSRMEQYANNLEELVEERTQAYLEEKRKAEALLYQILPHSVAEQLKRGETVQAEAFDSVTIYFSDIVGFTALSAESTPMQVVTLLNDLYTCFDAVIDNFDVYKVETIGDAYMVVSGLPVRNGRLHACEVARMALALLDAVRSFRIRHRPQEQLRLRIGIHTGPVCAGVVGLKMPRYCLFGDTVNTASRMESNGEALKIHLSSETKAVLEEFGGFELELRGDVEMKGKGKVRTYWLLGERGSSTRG
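Compound pre-incubated 30 min at room temperature on GloSensor-loaded HEK293 cells stably carrying hNpr1 and the pGS-40F cGMP biosensor. Stimulation uses hNppA at 0.1 nM final; luminescence is taken at baseline and 20 min post-agonist.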
HEK293 tox: cytotoxic compounds in HEK 293 cells | HEK 293 viability, ATP luminescence (CellTiter-Glo), 48-72 h | Potency, µM (highest dose often 115 µM), without a hit: top-dose activity change, negative = cytotoxicity, usual class: inhibitors | actives 6.6% (n = 94,000) | AID 1345083; also: nearly all actives have a fitted effect of over 60% in size
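Cytotoxicity was scored by loss of ATP-coupled luminescence (CellTiter-Glo) in HEK 293 cells. Compound treatment ran 48 or 72 hr at 37 degree Celsius, 5% CO2, 95% humidity.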
Starred values were filed as active, the others as inactive; i = inactive; ? = inconclusive; / = no result given; ! = a repeat was not active; [ ] = another dose, or the depositor's remark. This is a sample that favours compounds with a hit; in the whole collection about 11% have one here. Unless noted, calls follow the shape of the dose curve; as a rule, active = well fitted curve in the direction sought with a large enough effect; inconclusive = small, poorly fitted or top-dose-only effect, or another doubt; inactive = no such curve, though single readings can be large; an effect the other way counts as inactive or inconclusive. % is scaled to controls: 0 for no effect and ±100 for the full control effect; potency is read from the fitted curve at half-maximal effect.

SMILES | Luciferase inh | 3T3 cytotox | hNpr1 antagonist | HEK293 tox
COc1ccc(F)cc1-c1ccc(CN2CCCCC2C(=O)NCc2cccnc2)cc1 (centres undefined) | / | ? | / | 50.1µM*
O=C(NC1CCCN(c2ccnc3ccnn23)C1)c1ccc(C(F)(F)F)cc1 (centres undefined) | / | ? | / | 28.2µM*
CC(C)C(=O)N1CCN(CCCn2nc3n(c2=O)CCCC3)CC1 | / | -10.7% | / | -15.1%
COc1ccc(-c2nnc3ccc(NC(C)C)nn23)nc1 | i | 50.1µM* | -3.4%[70.6 µM] | -10.0%[230 µM]
CN1CCNc2nc(COc3ccc(Oc4ccccc4)cc3)n(Cc3ccccc3)c2C1=O | i | -21.2% | -2.4% | ?
Cn1c([C@H]2CCN(Cc3cnc4ccccc4c3)C2)nc2ccccc21 | i | ? | -6.5%[70.6 µM] | 70.8µM*
CCn1nccc1C(=O)N1c2ccccc2CC1c1nnc(C2CCOCC2)o1 (centres undefined) | i | -11.2% | -0.4% | 1.4%
COc1cccc(-c2ncc3c(n2)OCCN(CC2CC2)C3=O)c1OC | i | 89.1µM* | 2.8%[70.6 µM] | -26.9%[172 µM]
Cc1cc2nc3n(c(=O)c2n1CC(=O)Nc1ccc2c(c1)OCO2)CCCC3 | i | -6.5% | -1.8% | -0.5%
O=C(NCCc1ccncc1)C1c2ccccc2C(=O)N(Cc2ccccc2)C12CCCC2 (centres undefined) | i | ? | -15.7% | ?
CCOC(=O)C1CCCN(C(=O)C2CCc3nnc(C4CC4)n32)C1 (centres undefined) | / | 25.1µM* | / | ?
COc1ccc(-c2cn3cc(C(=O)N(C)C)nc3s2)cc1 | / | 89.1µM* | / | ?
Cc1nn(-c2ccccc2)c2c1C(C(C)C)N(C1CCCN([S+](=O)([O-])c3cccs3)C1)C2=O (centres undefined) | / | -19.8% | / | ?
CNC(=O)CCn1ncc2cc(OCc3ccccc3-c3cccc(CO)c3)ccc21 | 15.8µM* | ? | ? | 79.4µM*
COc1cccc(CC(=O)N2CCC3(CC2)CC(c2nc(C)no2)N(C)C3)c1 (centres undefined) | / | -17.9% | / | -4.9%
CC(=O)N1c2ccccc2CC1c1nc(C(C)C)no1 (centres undefined) | ? | -12.2% | -1.7% | -22.2%
Cc1ncsc1CCCNc1nc(-c2ccccn2)nc2c1CCNCC2 | i | -15.4% | 0.2% | -22.4%
COCCN1C(=O)N(C)C(=O)C12CCN(Cc1ccc(C(=O)OC)cc1)C2 (centres undefined) | / | -14.9% | / | -7.8%
CC#CCn1cc2c3c(cccc31)[C@H](CC(C)C)N[C@H](C(=O)NCCN(C)C)C2 | i | 39.8µM* | -11.4%[70.6 µM] | 28.2µM*
O=C(NCCCc1ccccc1)C1CCN(c2ccnc3ccnn23)CC1 | / | ? | / | 39.8µM*
Cn1cc(CN2CC3(COCC(=O)N(Cc4cccc(OC(F)(F)F)c4)C3)C2)cn1 | i | -18.9%[138 µM] | -16.4%[70.6 µM] | ?
O=C1COc2ccc(-c3ccncc3)nc2CN1Cc1ccccc1F | i | 89.1µM* | 0.7%[70.6 µM] | ?
Cc1ccccc1[C@H]1C[C@@H](O)[C@@H](O)[C@@H]1NC(=O)c1nc2ccccc2s1 | i | ? | -10.6%[70.6 µM] | ?
CCN1C(=O)CCc2cc(NC(=O)c3cc(F)cc(F)c3)ccc21 | ? | ? | -2.5% | ?
CC(C)Cn1c(=O)c(C(=O)N2CCN([S+](C)(=O)[O-])CC2)nc2cccnc21 | / | -5.2% | / | i
SMILES | Luciferase inh | 3T3 cytotox | hNpr1 antagonist | HEK293 tox
COc1ccccc1-c1ccc(CN2CCCC(c3nc4ccc(F)cc4c(=O)[nH]3)C2)cc1 (centres undefined) | i | 39.8µM*! | ? | 35.5µM*!
COc1ccc(-c2c(C(=O)NCc3cccs3)nc3sccn23)cc1 | / | -37.2% | / | -20.5%
COc1ccccc1CN1CC[C@@](C)(O)[C@H](N2CCCC2)C1 | i | ? | 0.1% | ?
Cc1ccc(-c2noc([C@@H]3C[C@H](NS(=O)(=O)c4ccc(F)cc4)CN3C)n2)cc1 | 44.7µM* | ? | -22.2%[70.6 µM] | ?
COCCN1Cc2ccccc2N(CC(O)COc2ccccc2)CCC1=O (centres undefined) | / | -25.0% | / | ?
O=C(NCC(F)(F)F)C1CCCN1C(=O)c1cccc(-c2cccnc2)c1 (centres undefined) | / | -11.5% | / | 1.0%
O=C(NC1CCCc2c1[nH]c1ccc(F)cc21)c1n[nH]c2c1CCC2 (centres undefined) | i | 35.5µM* | -27.2% | 35.5µM*
CC(C)c1nc2c(c(-c3ccc(Cl)cc3)n1)CCN(Cc1cccc3ccccc13)CC2 | / | -28.8% | / | ?
COc1ccc(-c2cc3c(=O)n(CCNC(=O)c4ccccc4C)ccn3n2)cc1 | 10µM* | -20.7% | -15.4% | ?
